In PubChem BioAssay AID1159580 (chemical genetic matrix, 2015):
Among all 5,500 compounds or so, about 2,000 (36%) were called active. Not shown: some 18% with an inconclusive outcome. No stated cut-off is given here; in the data, active means normalized growth mostly below about 0.91 (no sharp cut-off); inconclusive means no clear call, values can overlap the other calls; inactive means mostly above about 0.92. The list shows a part of the results.

Experiment: chemical genetic growth profiling, strain panel (AID 1159580);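 further: tested at 20 µM; growth read once vehicle control cultures reached saturation at 30 °C; 1 = growth at the plate median or of vehicle wells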
Settings: S. cerevisiae deletion strains, growth OD
[1] = locus YAL013W, strain DEP1, stronger effect = lower value
[2] = locus YBR229C, strain ROT2, stronger effect = lower value
[3] = locus YCL061C, strain MRC1, stronger effect = lower value
[4] = locus YDL101C, strain DUN1, stronger effect = lower value
[5] = locus YDR150W, strain NUM1, stronger effect = lower value
[6] = locus YEL061C, strain CIN8, stronger effect = lower value
[7] = locus YGR078C, strain PAC10, stronger effect = lower value
[8] = locus YHR030C, strain SLT2, stronger effect = lower value
[9] = locus YHR087W, strain rtc3, stronger effect = lower value
[10] = locus YJR043C, strain POL32, stronger effect = lower value
[11] = locus YJR075W, strain HOC1, stronger effect = lower value
[12] = locus YLR039C, strain RIC1, stronger effect = lower value
[13] = locus YLR058C, strain SHM2 (second series), stronger effect = lower value
[14] = locus YLR085C, strain ARP6, stronger effect = lower value
[15] = locus YLR262C, strain YPT6, stronger effect = lower value
[16] = locus YML094W, strain GIM5, stronger effect = lower value
[17] = locus YMR219W, strain ESC1, stronger effect = lower value
[18] = locus YMR263W, strain SAP30, stronger effect = lower value
[19] = locus YNL153C, strain GIM3, stronger effect = lower value
[20] = locus YNL298W, strain CLA4 (second series), stronger effect = lower value
[21] = locus YNL322C, strain KRE1, stronger effect = lower value
[22] = locus YNR030W, strain Alg12, stronger effect = lower value
[23] = locus YPL055C, strain LGE1, stronger effect = lower value
[24] = locus YPL241C, strain CIN2, stronger effect = lower value
[25] = locus YPR135W, strain CTF4, stronger effect = lower value
[26] = locus YAR019C, strain CDC15, stronger effect = lower value
[27] = locus YBL105C, strain PKC1, stronger effect = lower value
[28] = locus YBR135W, strain CKS1, stronger effect = lower value
[29] = locus YBR136W, strain MEC1, stronger effect = lower value
[30] = locus YBR160W, strain CDC28, stronger effect = lower value
[31] = locus YDL017W, strain CDC7, stronger effect = lower value
[32] = locus YDL028C, strain MPS1, stronger effect = lower value
[33] = locus YDL108W, strain KIN28, stronger effect = lower value
[34] = locus YDL132W, strain cdc53, stronger effect = lower value
[35] = locus YDL214C, strain PRR2, stronger effect = lower value
[36] = locus YDR052C, strain DBF4, stronger effect = lower value
[37] = locus YDR054C, strain cdc34, stronger effect = lower value
[38] = locus YDR226W, strain ADK1, stronger effect = lower value
[39] = locus YDR477W, strain SNF1, stronger effect = lower value
[40] = locus YER123W, strain YCK3, stronger effect = lower value
[41] = locus YER133W, strain GLC7, stronger effect = lower value
[42] = locus YFL009W, strain cdc4, stronger effect = lower value
[43] = locus YFL029C, strain CAK1, stronger effect = lower value
[44] = locus YFR003C, strain YPI1, stronger effect = lower value
[45] = locus YFR019W, strain FAB1, stronger effect = lower value
[46] = locus YFR028C, strain CDC14, stronger effect = lower value
[47] = locus YGR040W, strain KSS1, stronger effect = lower value
[48] = locus YGR052W, strain FMP48, stronger effect = lower value
[49] = locus YGR092W, strain DBF2, stronger effect = lower value
[50] = locus YHR079C, strain IRE1, stronger effect = lower value
[51] = locus YHR082C, strain KSP1, stronger effect = lower value
[52] = locus YHR205W, strain SCH9, stronger effect = lower value
[53] = locus YIL147C, strain SLN1, stronger effect = lower value
[54] = locus YJL095W, strain BCK1, stronger effect = lower value
[55] = locus YJL128C, strain PBS2, stronger effect = lower value
[56] = locus YJL157C, strain FAR1, stronger effect = lower value
[57] = locus YJR016C, strain ILV3, stronger effect = lower value
[58] = locus YJR066W, strain TOR1 (second series), stronger effect = lower value
[59] = locus YJR066W, strain TOR1, stronger effect = lower value
[60] = locus YKL048C, strain ELM1, stronger effect = lower value
[61] = locus YKL067W, strain YNK1, stronger effect = lower value
[62] = locus YKL101W, strain HSL1, stronger effect = lower value
[63] = locus YKL193C, strain SDS22, stronger effect = lower value
[64] = locus YKL203C, strain TOR2, stronger effect = lower value
[65] = locus YLR113W, strain HOG1, stronger effect = lower value
[66] = locus YLR133W, strain CKI1, stronger effect = lower value
[67] = locus YLR403W, strain SFP1, stronger effect = lower value
[68] = locus YML070W, strain DAK1, stronger effect = lower value
[69] = locus YMR001C, strain CDC5, stronger effect = lower value
[70] = locus YMR205C, strain PFK2 (second series), stronger effect = lower value
[71] = locus YMR277W, strain FCP1, stronger effect = lower value
[72] = locus YNL006W, strain LST8, stronger effect = lower value
[73] = locus YNL020C, strain ARK1, stronger effect = lower value
[74] = locus YNL161W, strain CBK1, stronger effect = lower value
[75] = locus YNL183C, strain NPR1, stronger effect = lower value
[76] = locus YNL207W, strain RIO2, stronger effect = lower value
[77] = locus YNL222W, strain SSU72, stronger effect = lower value
[78] = locus YNL307C, strain MCK1 (second series), stronger effect = lower value
[79] = locus YOL078W, strain AVO1, stronger effect = lower value
[80] = locus YOL136C, strain PFK27, stronger effect = lower value
[81] = locus YOR061W, strain CKA2, stronger effect = lower value
[82] = locus YOR119C, strain RIO1, stronger effect = lower value
[83] = locus YOR231W, strain MKK1, stronger effect = lower value
[84] = locus YOR329C, strain SCD5, stronger effect = lower value
[85] = locus YPL031C, strain PHO85, stronger effect = lower value
[86] = locus YPL153C, strain RAD53, stronger effect = lower value
[87] = locus YPL209C, strain IPL1, stronger effect = lower value
[88] = locus YPL256C, strain CLN2, stronger effect = lower value
[89] = locus YPR025C, strain CCL1, stronger effect = lower value
[90] = locus YPR106W, strain ISR1, stronger effect = lower value
[91] = locus YPR111W, strain DBF20, stronger effect = lower value
[92] = strain NNK1, stronger effect = lower value
[93] = strain TSCII, stronger effect = lower value

Measured: normalized growth

O=C(NNC(=S)Nc1ccc(F)cc1)c1ccccc1Cl
active: locus YOL006C, strain TOP1, stronger effect = lower value 0.629
inactive: [1] 0.987 | [2] 1 | [3] 1 | [4] 1.04 | locus YDL134C, strain PPH21, stronger effect = lower value 0.976 | [5] 0.987 | [6] 0.958 | [7] 0.972 | locus YGR229C, strain SMI1, stronger effect = lower value 0.97 | [8] 0.948 | [9] 0.977 | [10] 1.01 | [11] 1.01 | locus YKL190W, strain CNB1, stronger effect = lower value 0.966 | [12] 0.933 | [13] 0.98 | [14] 0.897 | [15] 0.963 | [16] 0.96 | [17] 1.01 | [18] 0.977 | locus YNL128W, strain TEP1, stronger effect = lower value 0.971 | [19] 1.01 | [20] 0.923 | [21] 0.997 | [22] 0.94 | [23] 0.921 | [24] 1.01 | [25] 0.982

N#CCC(=O)NNC(=S)Nc1ccc(Cl)c(Cl)c1
inactive: [26] 0.991 | [27] 0.985 | [28] 0.981 | [29] 0.983 | [30] 0.991 | [31] 0.987 | [32] 0.986 | [4] 0.981 | [33] 0.98 | [34] 0.974 | [35] 0.938 | [36] 0.988 | [37] 0.98 | [38] 0.982 | [39] 0.929 | [40] 0.895 | [41] 0.92 | [42] 0.98 | [43] 0.989 | [44] 0.979 | [45] 0.969 | [46] 0.979 | [47] 0.93 | [48] 0.955 | [49] 0.965 | [8] 0.931 | [50] 0.965 | [51] 1.04 | [52] 0.96 | [53] 0.986 | [54] 0.932 | [55] 0.943 | [56] 0.931 | [57] 0.978 | [58] 0.913 | [59] 1.07 | [60] 0.97 | [61] 0.936 | [62] 0.942 | [63] 0.975 | [64] 1.01 | [65] 0.881 | [66] 0.96 | [67] 0.963 | [68] 0.93 | [69] 0.979 | [70] 0.942 | [71] 0.982 | [72] 0.984 | [73] 0.964 | [74] 0.981 | [75] 1.04 | [76] 0.978 | [77] 0.984 | [78] 0.962 | [79] 0.975 | [80] 0.95 | [81] 0.95 | [82] 0.988 | [83] 0.975 | [84] 0.985 | [85] 0.916 | [86] 0.916 | locus YPL204W, strain HRR25, stronger effect = lower value 0.917 | [87] 0.987 | [88] 0.956 | [89] 0.988 | [90] 0.975 | [91] 0.976 | [92] 0.988 | [93] 0.983

Cc1c(Cl)cccc1NC(=S)Nc1ccc(Cl)cc1C(=O)c1ccccc1
inactive: [1] 0.999 | [2] 0.991 | [3] 0.985 | [4] 0.993 | [5] 0.987 | [6] 1 | [7] 0.968 | [8] 0.894 | [9] 0.99 | [10] 0.989 | [11] 0.971 | [12] 0.907 | [13] 1.01 | [14] 0.969 | [15] 0.946 | [16] 0.98 | [17] 0.991 | [18] 0.993 | locus YMR307W, strain GAS1, stronger effect = lower value 0.924 | [19] 0.984 | [20] 0.987 | [21] 0.986 | [22] 0.969 | [23] 0.98 | [24] 0.969 | [25] 0.956

O=C(c1ccccc1)c1cc(Cl)ccc1NC(=S)Nc1ccc(F)cc1
inactive: [26] 0.984 | [27] 0.992 | [28] 0.99 | [29] 0.987 | [30] 0.998 | [31] 0.996 | [32] 0.994 | [4] 0.996 | [33] 0.985 | [34] 0.992 | [35] 0.968 | [36] 0.994 | [37] 0.994 | [38] 0.993 | [39] 0.982 | [40] 0.95 | [41] 0.977 | [42] 0.986 | [43] 0.987 | [44] 0.988 | [45] 0.945 | [46] 0.991 | [47] 0.967 | [48] 1.02 | [49] 0.989 | [8] 0.97 | [50] 0.997 | [51] 1.12 | [52] 0.988 | [53] 0.994 | [54] 0.988 | [55] 0.947 | [56] 0.962 | [57] 0.988 | [58] 0.937 | [59] 1.05 | [60] 0.99 | [61] 0.968 | [62] 0.971 | [63] 0.991 | [64] 1 | [66] 0.983 | [67] 0.974 | [68] 0.978 | [69] 0.995 | [70] 0.977 | [71] 0.976 | [72] 0.992 | [73] 0.983 | [74] 0.992 | [75] 1.02 | [76] 0.992 | [77] 0.987 | [78] 0.968 | [79] 0.999 | [80] 0.969 | [81] 0.973 | [82] 1.05 | [83] 0.994 | [84] 0.993 | [85] 0.969 | [86] 0.988 | [87] 0.993 | [88] 0.985 | [89] 0.99 | [90] 0.997 | [91] 0.963 | [92] 0.995 | [93] 0.991
active: [65] 0.858
